Source: PubChem BioAssay AID1445 (SRMLSC, 2008)
Among all 220,000 compounds or so, about 910 (0.41%) were called active. This excerpt belongs to a sample that is enriched for actives. Results with a measured potency or affinity are listed apart. Unmarked numbers belong to inactive results.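 Rule for the calls: active = primary inhibition above the hit cutoff, then over 50% inhibition at one or more dose response concentrations (cut at about 23% in these data, passing the limit was not always enough); inconclusive = conflicting primary data, or primary hits not chosen for dose response; inactive = low primary inhibition, or under 50% at every dose.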

Molecular target: Aminopeptidase N (Plasmodium falciparum (isolate 3D7)) (UniProt O96935)
Test: P. falciparum M1AAP inhibitors, biochemical, fluorogenic H-Leu-NHMec substrate, 1536-well (AID 1445);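 note: plate controls were DMSO full reaction for no effect and no enzyme background for full effect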
Settings: recombinant M1AAP, H-Leu-NHMec fluorogenic kinetic assay; at 30 µM, active compounds read high unless noted

Sequence of Aminopeptidase N (Plasmodium falciparum (isolate 3D7)) (O96935 whole entry, looked up): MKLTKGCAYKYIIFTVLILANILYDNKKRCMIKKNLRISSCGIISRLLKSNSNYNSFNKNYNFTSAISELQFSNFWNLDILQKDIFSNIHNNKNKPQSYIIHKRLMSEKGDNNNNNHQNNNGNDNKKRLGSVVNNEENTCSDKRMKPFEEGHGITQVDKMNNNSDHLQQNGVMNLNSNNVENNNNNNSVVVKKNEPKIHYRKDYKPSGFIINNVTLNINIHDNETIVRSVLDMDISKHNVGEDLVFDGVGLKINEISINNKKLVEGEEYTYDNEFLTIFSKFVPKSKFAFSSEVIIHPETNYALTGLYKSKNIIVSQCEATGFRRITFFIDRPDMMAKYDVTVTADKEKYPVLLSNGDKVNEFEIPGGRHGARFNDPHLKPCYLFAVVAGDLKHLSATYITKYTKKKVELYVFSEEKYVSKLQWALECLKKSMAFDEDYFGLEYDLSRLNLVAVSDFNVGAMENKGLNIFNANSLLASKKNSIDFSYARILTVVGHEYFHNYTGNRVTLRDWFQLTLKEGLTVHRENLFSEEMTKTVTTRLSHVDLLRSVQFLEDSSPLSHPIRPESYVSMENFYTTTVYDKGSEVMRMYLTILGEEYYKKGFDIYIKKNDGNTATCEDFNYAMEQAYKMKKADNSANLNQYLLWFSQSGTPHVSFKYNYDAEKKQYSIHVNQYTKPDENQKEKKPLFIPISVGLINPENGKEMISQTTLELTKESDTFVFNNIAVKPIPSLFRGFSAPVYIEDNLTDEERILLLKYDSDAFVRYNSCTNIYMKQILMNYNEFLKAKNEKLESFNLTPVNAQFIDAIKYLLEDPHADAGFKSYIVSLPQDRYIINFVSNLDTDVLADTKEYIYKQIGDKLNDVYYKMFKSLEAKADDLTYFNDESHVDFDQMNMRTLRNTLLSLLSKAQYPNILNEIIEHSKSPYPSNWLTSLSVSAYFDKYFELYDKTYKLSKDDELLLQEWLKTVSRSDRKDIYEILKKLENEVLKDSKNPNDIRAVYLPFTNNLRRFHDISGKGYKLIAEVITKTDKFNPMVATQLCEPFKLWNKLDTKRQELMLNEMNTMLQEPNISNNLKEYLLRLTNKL

Going from `COc1ccc(C2CC(=O)C(C=NCCN3CCN(C(=S)Nc4ccccc4)CC3)=C(O)C2)cc1OC` (centres undefined) to `COc1cc(OC)c2c(C)cc(=O)oc2c1C(CCN1CCN(c2ccccc2)CC1)c1ccc2c(c1)OCO2` (centres undefined), the inhibition falls from 12.8% to 1.4%.

Going from `O=C(CNC(=O)c1ccccc1)N/N=C/c1cn[nH]c1-c1ccccc1` to `O=C(Cn1nnc(-c2ccccc2)n1)N/N=C/c1cccc([N+](=O)[O-])c1O`, the inhibition rises from 4.33% to 7.92%.

Compared with `Cc1ccc(-c2cc(-c3ccccc3)c3c(N)c(S(C)(=O)=O)sc3n2)cc1`, `N#Cc1sc2nc(-c3cccs3)cc(-c3ccccc3)c2c1N` is lower in inhibition: 14.5% for the first, 13.3% for the second.

Going from `CCN(CC)C(=O)c1sc2nc(-c3cccs3)cc(-c3cccs3)c2c1N` to `CC(C)NC(=O)c1sc2nc3c(c(-c4cccs4)c2c1N)CN(C)CC3`, the inhibition falls from 7.47% to 5.01%.

Compared with `Cc1ccc(NC(=O)CCc2c(C)nc3ncnn3c2C)cc1`, `C=CCn1c(CNc2ccc(C)cc2)nnc1SCC(=O)N/N=C/c1ccc(O)cc1` is higher in inhibition: 0.77% for the first, 14.4% for the second.

Compared with `CC(NC(=O)c1cc(-c2ccc3c(c2)OCO3)nc2ccccc12)C(C)(C)C` (centres undefined), `CC(=O)Nc1cccc(/C(C)=N/NC(=O)c2cc(-c3ccncc3)nc3ccccc23)c1` is higher in inhibition: 3.57% for the first, 10.5% for the second.

Going from `COc1ccc(C2/C=C\CN(Cc3ccco3)CC(=O)N2Cc2ccc(F)cc2)cc1` (centres undefined) to `O=C1CC(N(Cc2ccc3c(c2)OCO3)C(=O)Nc2ccc(F)cc2)C(=O)N1c1ccccc1` (centres undefined), the inhibition rises from 4.94% to 20.8%.

First: C=CCN1C(=S)N[C@@H]2CS(=O)(=O)C[C@@H]21
Second: O=C(Cn1nnc2ccccc2c1=O)NCC1CCC(C(=O)O)CC1 (centres undefined)
The inhibition of the first is higher: 5.08% for the first, 0.69% for the second.

Compared with `O=C(Nc1cccc(F)c1)c1cc(S(=O)(=O)N2CCOCC2)cs1`, `O=C(NCc1cccs1)C1CCN(c2ccc(S(=O)(=O)N3CCOCC3)cc2Cl)CC1` is lower in inhibition: 9% for the first, -0.57% for the second.

Going from `COc1ccc(-c2cn3cccnc3n2)cc1NC(=O)c1ccc(Br)o1` to `O=C(Nc1cccc(-c2cn3cccnc3n2)c1)c1ccc(Br)o1`, the inhibition falls from 11.3% to 2.48%.

Going from `Cc1cc(N2CCCC2)c(C)cc1C=O` to `Cc1cc(SCC(=O)N/N=C/c2ccc(O)c(O)c2O)c(C)cc1Br`, the inhibition rises from 17.1% to 39%.

Going from `Cc1cccc(NC(=O)CN2CCSc3ccccc32)c1` to `CN(CC(=O)Nc1cccc2ccccc12)C(=O)/C=C/c1cccs1`, the inhibition rises from 6.82% to 16.9%.

Going from `COc1ccc(Cl)cc1C(=O)NNC(=O)c1nc2nc(C)cc(C)n2n1` to `Cc1cc(C)n2nc(C(=O)NNC(=O)c3ccccc3)nc2n1`, the inhibition rises from 0.99% to 5.93%.

First: O=C(OCn1nnc2ccccc2c1=O)c1cc(-c2ccccc2Cl)nc2ccccc12
Second: Cc1ccc(N2C(=O)CC(Sc3nc(-c4ccccc4)c4cc(Cl)ccc4n3)C2=O)c(C)c1 (centres undefined)
The inhibition of the first is higher: 12.3% for the first, 8.91% for the second.

Going from `COc1ccc(CC(=O)n2[nH]c(=O)cc(C)c2=O)cc1OC` to `COC(=O)Cc1cc(=O)oc2cc(OC)ccc12`, the inhibition falls from 8.27% to 1.65%.

Going from `O=C(NCCc1ccc(Cl)cc1)C1CCN(S(=O)(=O)c2ccc(Br)s2)CC1` to `NS(=O)(=O)c1ccc(CCNC(=O)C2CCN(S(=O)(=O)c3ccc(Br)s3)CC2)cc1`, the inhibition falls from 4.81% to 2.64%.

First: COc1ccc(S(=O)(=O)N2CCC(C(=O)NCc3cccs3)CC2)cc1
Second: CCS(=O)(=O)N1CCC(C(=O)NCc2cccs2)CC1
The inhibition of the first is lower: 6.28% for the first, 10.2% for the second.

Compared with `O=C(Nc1ccc2c(c1)OCCO2)C1CCN(S(=O)(=O)c2ccc3c(c2)OCCO3)CC1`, `COc1ccc(S(=O)(=O)N2CCC(C(=O)Nc3ccc4c(c3)OCCO4)CC2)cc1OC` is lower in inhibition: 9.64% for the first, 1.25% for the second.

Going from `O=C(NCc1ccc(Cl)cc1)C1CCN(S(=O)(=O)c2ccccc2)CC1` to `O=C(NCc1cccs1)C1CCCN1S(=O)(=O)c1ccccc1F` (centres undefined), the inhibition falls from 11.8% to 2.94%.

Compared with `O=C(NCc1cccs1)C1CCCN(S(=O)(=O)c2ccc3c(c2)OCO3)C1` (centres undefined), `O=C(NCc1cccs1)C1CCCN(S(=O)(=O)c2ccc(Br)s2)C1` (centres undefined) is higher in inhibition: 8.66% for the first, 18.8% for the second.

Compared with `N#CCCN1CCN(C(=S)c2ccc(-c3ccc(Cl)c(Cl)c3)o2)CC1`, `N#C/C(=C\c1ccc(-c2cccc(Cl)c2)o1)C(=O)Nc1cccc2cccnc12` is lower in inhibition: 7.98% for the first, -0.58% for the second.

Compared with `N#C/C(=C(/O)c1ccc([N+](=O)[O-])cc1)c1nc2ccccc2[nH]1`, `O=C(Cn1nc2ccccc2n1)N/N=C/c1cc([N+](=O)[O-])ccc1O` is higher in inhibition: 6.69% for the first, 37.9% for the second.

Compared with `CCOC(=O)N1CCN(C(=O)CCl)CC1`, `Cc1ccc(N2CCN(C(=O)c3ccccc3NC(=O)c3ccccc3C(=O)O)CC2)cc1` is higher in inhibition: 2.94% for the first, 6.79% for the second.

Going from `COCCNC(=O)c1cc2cc(Br)cc(Br)c2oc1=O` to `COCCCNc1nc2ccccc2[nH]c1=O`, the inhibition rises from 2.6% to 7.88%.

Compared with `Cn1c(N)c(C(=O)COC(=O)C2=COCCO2)c(=O)n(C)c1=O`, `Cc1c(NC(=O)c2ccc3c(c2)C(=O)N(Cc2ccco2)C3=O)cccc1C(=O)O` is lower in inhibition: 3.8% for the first, 3.77% for the second.

Going from `O=C(NCc1cccs1)C1CCC(CNS(=O)(=O)c2ccc(Br)s2)CC1` (centres undefined) to `O=C(NCc1cccs1)C1CCCN(S(=O)(=O)c2cccs2)C1` (centres undefined), the inhibition rises from -4.74% to 14.9%.

First: O=C(NCc1cccs1)C1CCN(S(=O)(=O)N2CCCC2)CC1
Second: OCCC1CN(Cc2c(F)cccc2Cl)CCN1C1CCCC1 (centres undefined)
The inhibition of the first is higher: 4.08% for the first, -1.58% for the second.

First: COc1ccccc1NC(=O)c1ccc(-n2cncn2)nc1
Second: COc1cccc(/C=N\NC(=O)Cn2nnc3ccccc32)c1O
The inhibition of the first is higher: 18.8% for the first, 1.18% for the second.

Going from `FC(F)(F)c1ccc(Oc2ccccc2Cl)nc1` to `Oc1ccc(Cl)cc1C=Nc1ccccc1Br`, the inhibition falls from 2.42% to 1.39%.

Going from `CCC(=O)N(Cc1ccco1)C1CC(=O)N(c2ccccc2)C1=O` (centres undefined) to `CCOc1[nH]n(-c2ccccc2)c(=O)c1C=Nc1ccccc1`, the inhibition rises from 0.67% to 7.67%.

Compared with `CCCCc1ccc(NC(=O)C(C)CC)cc1` (centres undefined), `CCNS(=O)(=O)c1ccc(NC(=O)CC(C)c2ccccc2)cc1` (centres undefined) is lower in inhibition: 1.58% for the first, 1.21% for the second.

Compared with `CC1=NN(C(=O)Cc2ccc([N+](=O)[O-])cc2)C(O)(c2cccnc2)C1` (centres undefined), `Cc1cc(C)n(CC(=O)N/N=C/c2cc([N+](=O)[O-])ccc2O)n1` is higher in inhibition: 7.72% for the first, 31.6% for the second.

Going from `O=C(Nc1ccc(O)cc1C(=O)O)c1ccc2c(c1)C(=O)N(Cc1ccco1)C2=O` to `Cc1ccc(C(=O)Nc2ccccc2C(=O)O)cc1NC(=O)COc1c(C)cccc1C`, the inhibition falls from 15.1% to 4.7%.

First: O=C1CCC(=O)N1N1C(=O)C2C3c4ccccc4C(c4ccccc43)C2C1=O (centres undefined)
Second: O=C1CC(c2cccs2)c2ccc3ccccc3c2N1 (centres undefined)
The inhibition of the first is lower: 0.65% for the first, 0.72% for the second.

Going from `Cc1cc(C)n(CC(=O)N/N=C/c2ccc([N+](=O)[O-])s2)n1` to `O=C(Cn1cnc([N+](=O)[O-])n1)N/N=C/c1ccc(O)cc1O`, the inhibition falls from 13.2% to 2.52%.

Going from `Cc1cc(C(=O)N/N=C/c2cc(Cl)cc([N+](=O)[O-])c2O)c2ccccc2n1` to `O=C(N/N=C/c1cc(Cl)cc([N+](=O)[O-])c1O)C1CC1`, the inhibition falls from 30.4% to 29.8%.

First: O=C(Cn1cnc([N+](=O)[O-])n1)N/N=C/c1ccccc1O
Second: C=CCn1c(CNc2ccccc2)nnc1SCC(=O)N/N=C/c1ccccc1O
The inhibition of the first is lower: 0.91% for the first, 30.8% for the second.

Going from `Cc1nc2c(c(=O)c3ccccc3n2C)c(=O)n1C1CCCCCC1` to `Cc1cc(C)cc(N(C(=O)c2nsc(Cl)c2Cl)C(C(=O)NC2CCCC2)c2ccc(O)cc2)c1` (centres undefined), the inhibition falls from -1.82% to -3.07%.

Compared with `NS(=O)(=O)c1ccc(N/C=C\C(=O)c2ccncc2)cc1`, `CCOC(=O)c1ccc(NC(=O)CNS(=O)(=O)c2ccccc2)cc1` is lower in inhibition: 13% for the first, 2.05% for the second.

First: Cc1cc(C)n(-c2ccc(Oc3ccccc3)c(S(=O)(=O)O)c2)n1
Second: Cc1ccc(N2C(=S)NC3c4ccccc4OC2(C)C3C(=O)N(C)C)cc1 (centres undefined)
The inhibition of the first is lower: 1.18% for the first, 2.84% for the second.

Going from `CN(Cc1cnccn1)Cc1nc(Cc2cccc(F)c2)no1` to `N#Cc1cc2c(nc1SCc1ccccc1)CCCC2`, the inhibition rises from 2.76% to 5.77%.

Compared with `Oc1ccc(Cl)cc1N=Cc1sc2ccccc2c1Cl`, `CCn1c(SCC(=O)N/N=C/c2cc(OC)c(O)c(OC)c2)nc2ccccc21` is lower in inhibition: 21% for the first, 3.33% for the second.

First: COc1ccc(OC)c2c1sc(=NC(=O)C1CC1)n2C
Second: COc1ccc2c(CC(=O)NCC3CCC(C(=O)O)CC3)cc(=O)oc2c1 (centres undefined)
The inhibition of the first is lower: 2.25% for the first, 3.73% for the second.

First: COc1ccc2[nH]c(=O)c(NC(N)=S)nc2c1
Second: CCCCc1cc(=O)oc2cc(O)ccc12
The inhibition of the first is lower: 16.1% for the first, 31.7% for the second.

Going from `Cc1occc1C(=O)NNC(=O)c1ccccc1Br` to `Cc1cc(SCC(=O)N/N=C/c2ccc(O)c(O)c2)c(C)cc1Br`, the inhibition rises from -1.69% to -0.74%.

`CC(C)NC(=O)c1sc2nc(-c3cccs3)cc(-c3cccs3)c2c1N` was tested, and the inhibition was 24.2% (active).
For `Cc1ccc(-c2cn3cccnc3n2)cc1NC(=O)c1ccc(Br)o1`, the inhibition was 24.6% (active).
In the case of `COc1cccc(NC(=O)C2CCN(S(=O)(=O)c3ccc4c(c3)OCCO4)CC2)c1`, the inhibition is reported as 43% (active).
`O=C(NCc1cccs1)C1CCN(S(=O)(=O)c2ccc3c(c2)OCCO3)CC1` was tested, and the inhibition was 23.4% (active).
In the case of `O=C1CC(N(Cc2ccco2)C(=O)Nc2ccc(F)cc2)C(=O)N1c1ccc(F)cc1` (centres undefined), the inhibition is reported as 23.6% (active).
With `NC(=S)Nc1nc2ccccc2[nH]c1=O` the inhibition was 23.5% (active).
`Cc1cc(SCC(=O)N/N=C/c2ccc(O)cc2O)c(C)cc1Br` was tested, and the inhibition was 24% (active).
In the case of `C=CCn1c(Cn2nnc3ccccc32)nnc1SCC(=O)N/N=C/c1cc(Br)cc(OC)c1O`, the inhibition is reported as 46.2% (active).
With `C=CCn1c(CNc2ccc(C)cc2)nnc1SCC(=O)N/N=C/c1ccc(O)cc1O` the inhibition was 37% (active).
